# Experimental data taken from the supplement of paper PMC6555819.
# Tests used:
# Assay in all cases: PBM binding z-score (relative to random genomic background probes); higher = stronger binding; sequences stand for … in GC…GCGATTGACAGCGTAGAATGAAGG
# [1] = system: PPARg:RXRa DBDmut IVT, anti-RXR (DBD mutation: RXRa K156A/R161A, NR concentration 270 nM, RXRa partner concentration 90 nM)
# Method in brief: (§1)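 Binding buffer was PBS pH 7.4 with 2% milk, 0.02% Triton X-100, 1 mM DTT, 0.2 mg/mL BSA and 0.4 mg/ml salmon testes DNA. In it, ligand-free nuclear receptor dimers were incubated 1 h on custom Agilent 4×180K protein-binding microarrays carrying double-stranded probes. Antibodies against each partner (one per run) detected binding, and z-scores were calculated against random background probes after regression normalization of scanned fluorescence.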
# [2] = system: PPARg:RXRa IVT, anti-PPARg (NR concentration 270 nM, RXRa partner concentration 90 nM)
# Method in brief: as §1
# [3] = system: PPARg DBDmut:RXRa IVT, anti-PPARg (DBD mutation: PPARg1 K132A/R137A, NR concentration 270 nM, RXRa partner concentration 90 nM)
# Method in brief: as §1
# [4] = system: PPARg DBDmut IVT, anti-PPARg (DBD mutation: PPARg1 K132A/R137A, NR concentration 270 nM)
# Method in brief: as §1
# [5] = system: PPARg homodimer (NR concentration 180 nM)
# Method in brief: as §1
# [6] = system: PXR:RXRa (NR concentration 270 nM, RXRa partner concentration 90 nM)
# Method in brief: as §1
# [7] = system: PXR homodimer (NR concentration 270 nM)
# Method in brief: as §1
# [8] = system: RARa:RXR (NR concentration 270 nM, RXRa partner concentration 90 nM)
# Method in brief: as §1
# [9] = system: RARa homodimer (NR concentration 270 nM)
# Method in brief: as §1
# [10] = system: RARb:RXRa (NR concentration 270 nM, RXRa partner concentration 90 nM)
# Method in brief: as §1
# [11] = system: RARb homodimer (NR concentration 270 nM)
# Method in brief: as §1
# [12] = system: RARg:RXRa (NR concentration 270 nM, RXRa partner concentration 90 nM)
# Method in brief: as §1
# [13] = system: RARg homodimer (NR concentration 270 nM)
# Method in brief: as §1
# [14] = system: RXRa DBDmut IVT, anti-RXR (DBD mutation: RXRa K156A/R161A, NR concentration 90 nM)
# Method in brief: as §1
# [15] = system: RXRa homodimer (NR concentration 180 nM)
# Method in brief: as §1
# [16] = system: THRa:RXRa (NR concentration 90 nM, RXRa partner concentration 90 nM)
# Method in brief: as §1
# [17] = system: THRa homodimer (NR concentration 90 nM)
# Method in brief: as §1
# [18] = system: VDR homodimer (NR concentration 270 nM)
# Method in brief: as §1
Sequence,PBM binding z-score [1],PBM binding z-score [2],PBM binding z-score [3],PBM binding z-score [4],PBM binding z-score [5],PBM binding z-score [6],PBM binding z-score [7],PBM binding z-score [8],PBM binding z-score [9],PBM binding z-score [10],PBM binding z-score [11],PBM binding z-score [12],PBM binding z-score [13],PBM binding z-score [14],PBM binding z-score [15],PBM binding z-score [16],PBM binding z-score [17],PBM binding z-score [18]
AGAATGAAGTTACCAAAGATCAGGGAAACGCTTG,-0.595,-0.423,0.443,0.266,-0.127,-0.206,-0.375,-0.000481,-0.214,-0.335,-0.995,0.125,0.206,-0.628,0.402,-0.228,-1.02,-0.257
CGTCCAAGGTGAGAGAGGTCAGTGAATGCCGAGT,2.16,2.49,-1.39,-1.25,2.8,3.75,2.87,3.54,0.726,3.46,4.13,3.38,3.7,0.994,2.89,3.33,1.95,3.07
ATATGTAGGTTAGCTGGGGTCATTCAGACTAGGC,6.68,6.23,2.15,1.68,2.64,6.34,4.08,5.73,1.52,2.96,3.87,4.18,2.91,2.27,5.35,5.18,3.18,5.47
CAAACTAGGTCACGGAAGGTCAAAGTCGAATGAC,8.57,8.97,6.9,4.23,7.08,6.99,2.28,6.84,3.11,5.29,5.47,7.13,7.4,2.45,7.3,5.24,2.79,3.53
GCAGACAGGTGCAACGCAGGTAACTCAGGGTGGC,-0.637,-0.593,-1.75,-1.51,-0.974,-0.377,-0.796,0.0404,-1.09,-0.3,-0.431,-0.314,-0.365,0.123,0.00957,2.13,-0.805,-0.15
CAAACTAGGTCAAGAGGTTAAAGTCCGCTTCCCG,8.33,8.39,1.58,0.849,2.66,3.48,0.622,4.85,1.25,4.47,4.23,6.18,5.49,1.61,5.2,3.36,1.36,1.86
TCTTGTAGATCAACAGCAGGTTAAGAAAGATCGA,1.66,0.684,-0.0164,0.918,-0.793,0.178,-0.2,0.544,0.0361,0.0725,0.0548,0.165,-0.0185,0.681,0.512,0.308,-0.504,-0.471
ATATGTAGGTTATCGGTTCATTCAGTTTGCGCAT,7.25,7.09,4.06,4.75,2.66,3.48,11.4,1.73,1.25,1.32,1.17,1.39,0.882,2.4,1.66,1.27,1.08,5.79
CGAACTAGGTCATTGACTGGACAGTGAATAGTAA,8.06,8.06,5.21,5.65,0.956,0.89,0.0623,1.78,0.262,3.52,2.56,3.72,4.26,2.1,2.58,2.25,0.595,0.943
TCGAGTAGGATAGGGGCATTCAGAATGGCGTCGA,0.794,-0.24,-0.499,-1.34,0.0464,-0.136,-0.0675,-0.134,-0.862,0.225,0.241,-0.218,-0.225,0.0984,0.155,0.209,-0.171,0.237
TCATATAGGTAATACAGCTGAAAGTCGGCATCTA,4.01,1.94,0.896,1.18,1.1,0.684,-0.0774,0.947,0.987,0.188,-0.493,0.294,0.383,1.69,0.684,-0.0502,-0.127,-0.525
TCATATAGGTGAACAGGTGAAAGTCCGTAAGTTA,6.52,6.31,1.63,1.36,1.1,1,0.638,1.46,0.907,1.64,1.38,1.52,1.13,1.68,1.75,1.13,0.464,0.153
TCATATAGGTAATATAGGTGAAAGTCGGCATCTA,5.06,5.68,1.83,1.71,1.03,0.599,-0.0145,1.09,0.799,0.469,0.281,0.454,0.522,1.2,0.79,0.364,-0.347,0.0956
CAAACTAGGTCACAGAGGTCCAAGTCCGTGCGTA,8.78,9.18,3.75,2.44,2.41,3.43,0.225,3.05,0.32,4.22,3.68,4.67,5.11,1.99,3.35,3.83,1.52,2.2
CCAGACAGGTGAAAGGTAAATCAGTCTGGTACGC,1.86,2.8,0.0874,-1.06,2.52,0.697,-0.183,1.67,0.663,1.04,0.653,1.04,0.721,-0.121,1.85,0.832,-0.308,0.0909
